Measured values published in PubChem BioAssay AID602410 (Johns Hopkins Ion Channel Center, 2012).
In all, about 340,000 compounds went through this assay and about 2,800 (0.82%) were called active.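 Rule for the calls: active = B-score under library mean minus 4 SD, starting fluorescence ratio at most library mean plus 5 SD; inactive = the rest.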 Many of the other results were omitted from the sample, so actives are more common in it than they were.

These molecules were tested against Potassium channel subfamily K member 3 (Homo sapiens) (UniProt O14649) (assay: human KCNK3 channel inhibitors, primary screen, CHO cells, FluxOR thallium flux, B-score (AID 602410;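 for B-score: more negative B-score means stronger inhibition of thallium flux through KCNK3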)). Details: FluxOR fluorescence, at 10 µM; active compounds read low.
Chain of Potassium channel subfamily K member 3 (Homo sapiens) (O14649 whole entry, looked up): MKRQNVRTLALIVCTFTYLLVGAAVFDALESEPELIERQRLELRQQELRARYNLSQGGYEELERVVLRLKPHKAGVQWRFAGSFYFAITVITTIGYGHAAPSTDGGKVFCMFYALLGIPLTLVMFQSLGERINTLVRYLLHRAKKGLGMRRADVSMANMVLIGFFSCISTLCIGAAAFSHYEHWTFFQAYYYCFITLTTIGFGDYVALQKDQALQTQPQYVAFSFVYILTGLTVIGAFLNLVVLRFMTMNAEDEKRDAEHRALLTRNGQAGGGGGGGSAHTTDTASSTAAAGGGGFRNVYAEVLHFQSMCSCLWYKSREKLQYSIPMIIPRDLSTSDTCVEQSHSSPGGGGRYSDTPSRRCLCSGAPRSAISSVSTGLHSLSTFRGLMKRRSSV

Structure (SMILES)	B-score
CCC(C(=O)NCCC(C)C)N(Cc1ccccc1Cl)C(=O)c1snc(C(N)=O)c1N (stereo unspecified)	inactive
O=C(Nc1ccccc1)O/N=C1\CCCCC1c1ccc([N+](=O)[O-])cc1[N+](=O)[O-] (stereo unspecified)	-9.88 (active)
O=C(Nc1ccncc1)Nc1ccc(F)cc1	inactive
CN1CCN(CCCNC(=O)c2ccc(/C=C3\Oc4ccccc4N(Cc4ccc(Cl)cc4)C3=O)cc2)CC1	inactive
O=C(Nc1ccccc1-c1ccccc1)c1cccs1	inactive
COc1ccc(-c2nn(C)c(=O)c3ccccc23)cc1CNC(=O)C1CCCCC1	inactive
Cc1nc(N)sc1N=Nc1c(C)n(C)n(-c2ccccc2)c1=O	inactive
O=C1OC(Oc2ccc(Br)cc2)(c2ccccc2)c2ccccc21 (stereo unspecified)	-10.1 (active)
Clc1ccc(CSc2nnc(/C=C/c3ccccc3)o2)c(Cl)c1	inactive
Cc1cccc(C2c3c(n(C)c(=O)n(C)c3=O)N=C3c4ccccc4C(=O)C32)c1 (stereo unspecified)	inactive
CC(C)Oc1ccc(C2NC(=O)NC2=O)cc1 (stereo unspecified)	inactive
O=C(Cc1ccc(S(=O)(=O)N2CCOCC2)s1)NCCC(c1ccccc1)c1ccccc1	inactive
CCc1nc(SCC(=O)NNC(=O)c2ccc(C)cc2)c2ccccc2n1	-8.73 (active)
CCN(c1ccccc1)S(=O)(=O)c1ccc(OCC(=O)N2CCCC2)cc1	inactive
CCOc1ccc(NC(=O)c2ccccc2NS(C)(=O)=O)cc1	inactive
O=C(CCNS(=O)(=O)c1ccccc1C(F)(F)F)NCc1ccc2c(c1)OCO2	inactive
O=C(CC1NCCc2ccccc21)Nc1cccc(Cl)c1 (stereo unspecified)	-8.87 (active)
Cc1ccc(S(=O)(=O)N2C[C@@H]3CCCC[C@@H]3[C@@H](C)[C@H]2c2cn(Cc3ccccc3)c3ccc(F)cc23)cc1	inactive
Cc1cc(OCCCN2CCN(Cc3ccccc3)CC2)ccc1[N+](=O)[O-]	inactive
[O-][n+]1ccc(OCc2ccccc2)cc1	-9.05 (active)
CC(=O)C1=C(C)NC(C)=C(C(C)=O)C1c1cn(-c2ccccc2)nc1-c1cccs1	inactive
Cc1noc(C)c1S(=O)(=O)N(CC(=O)Nc1ccc2c(c1)OCCO2)c1ccc(C(C)C)cc1	inactive

Structure (SMILES)	B-score
COc1ccccc1N1CCN(/N=C/c2ccc(O)cc2O)CC1	inactive
CCCCCc1nnc(NC(=O)c2ccc(=O)n(C)n2)s1	inactive
CC(=O)Nc1ccc(NC(=O)C(C)OC(=O)c2ccccc2C(=O)c2ccc(Cl)c([N+](=O)[O-])c2)cc1 (stereo unspecified)	inactive
O=C1c2ccccc2C2=Nc3ccccc3SC(c3ccccc3F)C12 (stereo unspecified)	-12.4 (active)
COc1cccc(C(=O)NCCSc2ccc(Br)cc2)c1	-8.94 (active)
O=C(COC(=O)/C=C/c1ccc(S(=O)(=O)N2CCCCCC2)cc1)NCc1ccccc1Cl	inactive
Cc1nc(N2CCN(c3ccccn3)CC2)c2c(C)c(C(=O)Nc3ccc(F)c(Cl)c3)sc2n1	-12 (active)
O=C(CNCCC1=CCCCC1)Nc1ccccc1N1CCCCCC1	-12.6 (active)
CCc1cc(C(N)=O)c(NC(=O)c2ccc(OC)cc2)s1	inactive
O=C(NC1Cc2ccccc2C1)c1cc(COc2cccc(C(F)(F)F)c2)on1	inactive
CCc1nnc(NC(=O)c2cccc(S(=O)(=O)N(C)c3ccc(OC)cc3)c2)s1	inactive
CCOC(=O)CSc1nc2c(c(=O)n(Cc3ccccc3Cl)c(=O)n2C)n1C	inactive
NC(=O)C1CCN(C(=O)CC2C(=O)NCCN2Cc2cccc(Oc3ccccc3)c2)CC1 (stereo unspecified)	inactive
CC(C)c1cc(C(=O)N/N=C/c2ccoc2)c(O)c(C(C)C)c1	-10.5 (active)
O=C(NCC(=O)N1CCCCCCC1)c1ccccc1Cl	inactive
COc1ccc(C2NCCCC2c2ccccc2)cc1 (stereo unspecified)	inactive
CS(=O)(=O)N1CCCC(C(=O)N2CCOCC2)C1 (stereo unspecified)	inactive
CC(C)n1c(COc2ccccc2)nc2ccccc21	inactive
CCC(CC)C(=O)Nc1cc(C(=O)OC)cc(C(=O)OC)c1	inactive
CN(c1ccccc1)S(=O)(=O)c1cccc(NC(=O)Cc2ccc(Cl)cc2)c1	-10.7 (active)
CCC(C)(C)NC(=O)/C=C/c1cc(OC)c(OC)c(S(=O)(=O)N2CCc3ccccc32)c1	inactive
CCOc1ccc2oc(C(=O)N(CC)CC(=O)Nc3ccc(NC(C)=O)cc3)c(C)c2c1	inactive

Structure (SMILES)	B-score
CCOC(=O)N1CCN(C(=O)c2ccc3c(c2)N(Cc2ccc(C)cc2)CCS3)CC1	inactive
COc1cc(C(=O)NCC(=O)N2CC=C(c3ccccc3)CC2)cc(OC)c1OC	inactive
Cc1cc(C)cc(OCC(=O)O/N=C(\N)Cc2ccc([N+](=O)[O-])cc2)c1	inactive
O=C(Cc1ccc(S(=O)(=O)N2CCOCC2)s1)NCCOc1ccccc1F	inactive
N#Cc1cccc(NC(=O)COC(=O)c2ccccc2C(=O)c2ccc(Cl)c([N+](=O)[O-])c2)c1	-11.8 (active)
COc1ccccc1N1CCN(c2ccc([N+](=O)[O-])nc2)CC1	inactive
Cc1ccc(NC(=O)CCC(=O)N2CCC(c3ccccc3)=N2)cc1S(=O)(=O)N1CCCCC1	inactive
Cc1cc(Nc2cccc(F)c2)n2ncnc2n1	inactive
CC(=O)Nc1ccc(S(=O)(=O)NCCC(=O)N2CCN(c3ccccc3Cl)CC2)cc1	inactive
C=CCn1c(SCc2ccc(C(=O)NCCO)cc2)nc2ccccc2c1=O	inactive
CC1CC(C)CN(C(=O)CSc2ccsc2[N+](=O)[O-])C1 (stereo unspecified)	inactive
O=C1CCC[C@@H]2CC(N3CCCCC3)C[C@@H]3CCN1[C@H]23 (stereo partly specified)	inactive
Cc1cccc(N=C2NC(=O)CS2)c1C	inactive
O=C(NNS(=O)(=O)c1ccccc1C(F)(F)F)c1cc2ncc(C(F)(F)F)cc2s1	inactive
N[C@@H](Cc1ccccc1)C(=O)N1CCC(C(=O)NCC(=O)Nc2ccc(F)cc2)CC1	inactive
CCCCCCCCCCCCN1C(=O)CSC1c1cccnc1 (stereo unspecified)	-18.4 (active)
COc1ccc(Nc2ncnc3ccc(Br)cc23)c(OC)c1	inactive
CN(Cc1ccccc1)C(=O)c1ccc(COc2ccccc2)cc1	inactive
Cc1cccc(N(C(=O)Cc2cccs2)C(C(=O)NC2CCCC2)c2ccsc2)c1 (stereo unspecified)	inactive
COc1ccccc1-n1c(=S)[nH]c2c(sc(=S)n2-c2ccc(C)cc2C)c1=O	inactive
COC(=O)c1cc(NC2c3ccccc3C(=O)N2c2ccc(Cl)cn2)cc(C(=O)OC)c1 (stereo unspecified)	-10.8 (active)
COc1ccc(F)cc1C(=O)C1CCCN(C(=O)CCc2ccccn2)C1 (stereo unspecified)	inactive
